Common to all, as to assay: NCI-60 one-dose screen, 48 h (100 = growth as untreated, 0 = no growth, -100 = all killed)
Common to all, as to details: 10 µM unless noted

In experiment [1] the test system is T-47D breast.
The subject of experiment [2] is BT-549 breast.
For experiment [3], the system named is MDA-MB-435 melanoma.
Experiment [4] deals with SW-620 colon.
In experiment [5] the test system is MCF7 breast.
In experiment [6] the test system is HCT-116 colon.
Experiment [7] has as its system HCC-2998 colon.
Experiment [8] concerns KM12 colon.

Compounds without any hit were thinned out: in the full panel of roughly 83,000, 20% have a hit.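 Results are percent growth after 48 hours of single-concentration exposure. 100 means growth as in untreated cells, lower positive values show inhibition; negative values down to -100 show cell death.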 A number with no mark means an inactive call. Calls of active or inactive are those of the source. Rule for the calls: active = growth percent below 10; inactive = the rest.

Take `CCCCCC(/C=N\NC(=S)N/N=C/C(=C/c1ccccc1)CCCCC)=C\c1ccccc1`: the growth in experiment [1] was 83.9%; in experiment [2], 83.4%; in experiment [3], 81.6%; in experiment [4], 81.2%; in experiment [5], 75.9%; in experiment [6], 53.3%. Further, the growth in experiment [7] is 64.6%; in experiment [8], 66.7%.

In the case of `O=[N+]([O-])c1cccc(-c2nc3cc4nc5ccccc5[nH]c4cc3n2)c1`, the growth is 87.5% in experiment [1]; 102% in experiment [2]; 112% in experiment [3]; 112% in experiment [4]; 77.7% in experiment [5]; 93.1% in experiment [6]. The values for the growth in experiment [7] and in experiment [8] were 112% and 100%, respectively.

As to `CCN1C(=S)N(c2ccccc2)C2C1NN=c1s/c(=C3\C(=O)N(C(C)C)c4ccccc43)c(=O)n12` (configuration not stated), the growth in experiment [1] is 62.8%; in experiment [2] it was 96.6%; in experiment [3] it was 93.3%; in experiment [4] it was 75.6%; in experiment [5] it was 64.7%; in experiment [6], 41.7%. The values for the growth in experiment [7] and in experiment [8] were 109% and 81.7%, respectively.

`O=C1Nc2ccc(C(=O)O)cc2/C1=N/c1nnc(Sc2ccccc2)s1`: the growth in experiment [1] is 103%; in experiment [2], 123%; in experiment [3], 102%; in experiment [4] it was 103%; in experiment [5], 101%; in experiment [6], 104%. In addition, the growth in experiment [7] was 112%; in experiment [8] it was 99.9%.

Consider `Cn1cc(-c2csc(-c3cn(C(=O)OC(C)(C)C)c4ccc(Br)cc34)n2)c2ccnc(Cl)c21`, for which the growth in experiment [1] is 66.8%; in experiment [2] it was 63.9%; in experiment [3] it was 63.7%; in experiment [4], 75.8%; in experiment [5], 82.8%; in experiment [6] it was 64.7%. Further, the growth is 95% in experiment [7] and 90.4% in experiment [8].

Regarding `CCO/C=N/C1=C(C#N)C(c2ccc(Cl)cc2)c2sc3c(F)cccc3c2O1` (configuration not stated), the growth in experiment [1] was 54.8%; in experiment [2], 68.8%; in experiment [3] it was -30.4% (active); in experiment [4], 35.5%; in experiment [5] it was 26%; in experiment [6], 54.2%. Also, the results for the growth in experiment [7] and in experiment [8] were 84.2% and 42.2%, respectively.

On to `CC(=O)n1nc(C(=O)OC(C)(C)c2ccccc2)c2ccccc21`, for which the growth in experiment [1] was 86.3%; in experiment [2], 99.6%; in experiment [3], 92.1%; in experiment [4], 103%; in experiment [5], 94%; in experiment [6] it was 94.8%. Further, the results for the growth in experiment [7] and in experiment [8] were 98.2% and 94.7%, respectively.

Consider `Nc1cc(C(=O)NC[C@H]2CN(c3ccc(N4CCC(C(=O)O)CC4)cc3)C(=O)O2)ccc1Cl`, for which the growth in experiment [1] was 98.3%; in experiment [2] it was 104%; in experiment [3], 108%; in experiment [4], 97.7%; in experiment [5], 95.3%; in experiment [6], 105%. The growth in experiment [7] is 107%; in experiment [8], 100%.

As to `CCN(CC)c1ccc(\C=N/N=C(N)/C(N)=N\N=C/c2ccc(N(CC)CC)cc2)cc1`, the growth is 104% in experiment [1]; 104% in experiment [2]; 101% in experiment [3]; 104% in experiment [4]; 106% in experiment [5]; 105% in experiment [6]. Besides, the growth was 114% in experiment [7] and 106% in experiment [8].

For the compound `O=C1c2ccc3c4c5ccc(c24)C(=O)N1CCCOCCCCOCCCNCc1ccc(cc1)CNCCCOCCCCOCCCN(C3=O)C5=O`, the growth in experiment [1] is -48.7% (active); in experiment [2], 68.7%; in experiment [3], -95.4% (active); in experiment [4], -37.8% (active); in experiment [5], -58.3% (active); in experiment [6], -62.9% (active). Besides, the results for the growth in experiment [7] and in experiment [8] were -75% (active) and -30.4% (active), respectively.

In the case of `Cc1ccccc1/C=C/C(=O)c1cccc(OCCCOc2cccc(C(=O)/C=C/c3ccccc3C)c2)c1`, the growth is 73.2% [3 µM] in experiment [1]; 96.7% [3 µM] in experiment [2]; 97.7% [3 µM] in experiment [3]; 93.3% [3 µM] in experiment [4]; 13.5% [3 µM] in experiment [5]; 38.2% [3 µM] in experiment [6]. Besides, the growth in experiment [7] was 91.2% [3 µM]; in experiment [8] it was 95.4% [3 µM].

In the case of `Nc1n[nH]c2cccc(C#Cc3cccc(NC(=O)c4cc(F)cc(C(F)(F)F)c4)c3)c12`, the growth in experiment [1] is 67.3%; in experiment [2], 79.6%; in experiment [3] it was 71.2%; in experiment [4] it was 62.5%; in experiment [5] it was 68.4%; in experiment [6], 29.9%. In addition, the growth in experiment [7] is 70.8%; in experiment [8], 83.3%.

Take `O=C(O)c1ccc(-n2cc(/C=N/Nc3ccccc3)c(-c3ccc(F)cc3F)n2)cc1`: the growth was 35.4% in experiment [1]; 95.2% in experiment [2]; 45.9% in experiment [3]; 30.1% in experiment [4]; 41.6% in experiment [5]; 37.7% in experiment [6]. For the same compound, the growth in experiment [7] is 81.1%; in experiment [8], 29.3%.

In the case of `O=C(Nc1ccc(OS(=O)(=O)c2ccc(F)cc2)cc1)C1CCCCCC1`, the growth in experiment [1] is 81.4%; in experiment [2], 80.5%; in experiment [3], 97.3%; in experiment [4] it was 88.9%; in experiment [5] it was 92.1%; in experiment [6], 84.5%. Also, the growth was 78.9% in experiment [7] and 70.3% in experiment [8].

For `Nc1nc(N)c(-c2ccc(Cl)c(Cl)c2)c(CBr)n1`, the growth in experiment [1] is 91.6%; in experiment [2], 59.7%; in experiment [3] it was 49.8%; in experiment [4], 42%; in experiment [5] it was 76.7%; in experiment [6], 42%. The values for the growth in experiment [7] and in experiment [8] were 71.7% and 88.7%, respectively.

For the compound `COC(=O)c1nc(-c2ccccc2)oc1S(=O)(=O)Cc1ccccc1`, the growth in experiment [1] was 59.9%; in experiment [2] it was 80.1%; in experiment [3], 100%; in experiment [4] it was 32.9%; in experiment [5], 78.5%; in experiment [6], 68.9%. Besides, the growth in experiment [7] is 111%; in experiment [8], 96.4%.

For `N#CC(C#N)N=Nc1ccc(Br)cc1`, the growth in experiment [1] was 8.56% (active); in experiment [2], 49.2%; in experiment [3], 71.7%; in experiment [4], 18.4%; in experiment [5], 19.4%; in experiment [6] it was 13.4%. The growth in experiment [7] is 46%; in experiment [8], 80.8%.

As to `O=C1C(=O)N(Cc2ccc(-c3ccccc3)cc2)c2ccc(OC(F)(F)F)cc21`, the growth in experiment [1] was 49.7%; in experiment [2] it was 0.708% (active); in experiment [3], 38%; in experiment [4], 23.5%; in experiment [5], 11.6%; in experiment [6], 9.92% (active). Further, the growth in experiment [7] is 36.6%; in experiment [8], 12.5%.

With `CC/C=C\C[C@H](O)C/C=C1/C(=O)C=C[C@@H]1C/C=C\CCCC(=O)N(C)C`, the growth in experiment [1] is 10.7%; in experiment [2] it was -34.8% (active); in experiment [3], -18.1% (active); in experiment [4], -42.4% (active); in experiment [5], 7.79% (active); in experiment [6], -63.4% (active). Moreover, the results for the growth in experiment [7] and in experiment [8] were -90.7% (active) and -51.3% (active), respectively.

`Fc1cnccc1C1CC(c2ccc(N3CCNCC3)cc2)=NN1` (configuration not stated): the growth in experiment [1] is 82.2%; in experiment [2] it was 85.3%; in experiment [3], 105%; in experiment [4], 93.5%; in experiment [5] it was 73%; in experiment [6] it was 73.8%. Moreover, the growth in experiment [7] is 102%; in experiment [8] it was 96.2%.

As to `CCOC(=O)C1=C(N)Oc2c(sc3c(F)cccc23)C1c1ccc(O)cc1` (configuration not stated), the growth in experiment [1] is 26.5%; in experiment [2], 23.3%; in experiment [3], 5.63% (active); in experiment [4] it was 31.1%; in experiment [5], 14.9%; in experiment [6], 26%. Besides, the growth was 38% in experiment [7] and 24% in experiment [8].

Consider `S=c1sc2c(Cl)nc(-c3cccnc3)nc2n1-c1ccccc1`, for which the growth in experiment [1] is -14.5% (active); in experiment [2], 27.9%; in experiment [3], 41.2%; in experiment [4], 0.199% (active); in experiment [5], 3.63% (active); in experiment [6], 1.57% (active). Also, the growth in experiment [7] is 39.6%; in experiment [8], 46.3%.

As for `CN(C)CCNC(=O)c1cc2c3cc(Cl)ccc3[nH]c2c2ncccc12`, the growth is 24% in experiment [1]; 29.5% in experiment [2]; -41.3% (active) in experiment [3]; -2.12% (active) in experiment [4]; -16.1% (active) in experiment [5]; -56.6% (active) in experiment [6]. Also, the values for the growth in experiment [7] and in experiment [8] were -45.1% (active) and 25.2%, respectively.

As for `CCN(CC)CCn1c2ccc(O)cc2c2sc3cc(O)ccc3c(=O)c21`, the growth in experiment [1] was 50.4%; in experiment [2], 62.1%; in experiment [3], 40.5%; in experiment [4], 15.5%; in experiment [5], 8.08% (active); in experiment [6] it was 12.1%. For the same compound, the growth in experiment [7] was 42.3%; in experiment [8], 29.4%.

`O=S(=O)(Nc1ccc(Cl)c(C(F)(F)F)c1)c1ccc(-c2cnc(C3CC3)o2)cc1`: the growth in experiment [1] is 12.8%; in experiment [2] it was 23.7%; in experiment [3], 2.82% (active); in experiment [4], 22.4%; in experiment [5] it was 15.4%; in experiment [6], 10.1%. Moreover, the growth was 25.1% in experiment [7] and 8.14% (active) in experiment [8].

`CN(C)c1ccc(C(=O)OCCCCCCl)cc1`: the growth in experiment [1] was 82%; in experiment [2], 94.1%; in experiment [3], 96.6%; in experiment [4], 99.9%; in experiment [5], 95.1%; in experiment [6] it was 96.7%. Moreover, the growth in experiment [7] is 98.4%; in experiment [8] it was 97%.

Turning to `NS(=O)(=O)c1ccc(N=Nc2c(O)n(Cc3ccccc3)c3ccc(Cl)cc23)cc1`, the growth in experiment [1] was 79.4%; in experiment [2], 81.2%; in experiment [3], 79.4%; in experiment [4], 79.9%; in experiment [5], 75.3%; in experiment [6] it was 69.3%. Moreover, the growth in experiment [7] is 101%; in experiment [8] it was 88.5%.

`COc1ccc(\C=N/N=C(N)/C(N)=N\N=C/c2ccc(OC)cc2)cc1`: the growth was 90.3% in experiment [1]; 116% in experiment [2]; 107% in experiment [3]; 103% in experiment [4]; 104% in experiment [5]; 113% in experiment [6]. Also, the growth in experiment [7] and in experiment [8] was 110% each time.

For `O=C(Nc1cccc2ccccc12)NC1CC1`, the growth was 91.5% in experiment [1]; 91.1% in experiment [2]; 113% in experiment [3]; 105% in experiment [4]; 87% in experiment [5]; 103% in experiment [6]. In addition, the growth in experiment [7] was 111%; in experiment [8], 115%.

The record behind these values is PubChem BioAssay (NCI).
